Consider 7 molecules from PubChem BioAssay AID493170 (National Center for Advancing Translational Sciences (NCATS), 2011).

Molecules are shown by their SMILES. Inconclusive results are not listed. Entries that show only a call come without a potency. The source made the active and inactive calls. The call rests on the fitted dose curve; in most records, active means well fitted inhibition curve with a large enough effect; inconclusive means small, poorly fitted or top-dose-only effect, or effect the other way; inactive means flat fitted curve, though single readings scatter.

Sequence of Ubiquitin carboxyl-terminal hydrolase 2 (Homo sapiens) (O75604 whole entry, looked up): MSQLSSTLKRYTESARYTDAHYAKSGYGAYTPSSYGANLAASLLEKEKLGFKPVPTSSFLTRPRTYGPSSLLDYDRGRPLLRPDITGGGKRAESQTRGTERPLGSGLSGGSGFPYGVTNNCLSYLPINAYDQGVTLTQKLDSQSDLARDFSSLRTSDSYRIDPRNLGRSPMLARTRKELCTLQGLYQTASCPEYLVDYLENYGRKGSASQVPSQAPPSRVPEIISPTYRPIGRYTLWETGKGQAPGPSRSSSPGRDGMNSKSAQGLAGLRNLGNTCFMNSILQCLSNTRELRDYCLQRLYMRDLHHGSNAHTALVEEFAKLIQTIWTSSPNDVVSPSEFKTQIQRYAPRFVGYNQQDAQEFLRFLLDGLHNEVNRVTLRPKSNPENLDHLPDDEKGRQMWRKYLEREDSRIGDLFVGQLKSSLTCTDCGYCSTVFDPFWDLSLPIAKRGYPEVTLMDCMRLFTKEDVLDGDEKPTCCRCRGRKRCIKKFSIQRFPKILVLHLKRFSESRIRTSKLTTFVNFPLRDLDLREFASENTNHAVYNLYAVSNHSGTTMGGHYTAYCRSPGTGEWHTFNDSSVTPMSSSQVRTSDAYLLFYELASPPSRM

In the assay the target is Ubiquitin carboxyl-terminal hydrolase 2 (Homo sapiens) (UniProt O75604). The assay can be described thus: Ub-rhodamine 110 based assay for inhibitors Ubiquitin-specific Protease USP2a. Further: nearly all actives have a fitted effect of over 50% in size. The settings on record: USP2a Ub-rhodamine110 cleavage, fluorescence; series mostly up to 38.3 µM. An outline of the steps:
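Kinetic fluorescence (485/531 nm) read each minute over 7 min after adding Ub-Rhod110 (150 nM final) to USP2a (5 nM final). The enzyme had 30 min RT exposure to compounds beforehand in Tris pH 8.0 buffer with CaCl2, CHAPS and beta-ME.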
For the molecule `CN1CCN(CCCCOc2ccc(F)cc2)CC1`, the Potency entry was “inactive”.

Regarding `CCOc1cc(/C=C/c2nc3cc(C)c(C)cc3s2)ccc1OCC(=O)N1CCOCC1`, the Potency entry is “inactive”.

As for `C[C@H](CO)N1C[C@H](C)[C@@H](CN(C)S(=O)(=O)c2cn(C)cn2)Oc2ccc(NC(=O)Cn3cnnn3)cc2C1=O`, the Potency entry was “inactive”.

Consider `CCC(C)NC(=O)CSC1=Nc2ccccc2C2=NC(c3ccccc3)C(=O)N12` (configuration not stated), for which the Potency result was “inactive”.

Take `CC(=O)C1=C(O)C(=O)N(c2nnn(C)n2)C1c1cccs1` (configuration not stated): the Potency entry is “inactive”.

Turning to `Cc1cccc(NC(=O)NCc2ccc3c(c2)cc(C)n3C)c1`, the Potency entry was “inactive”.

For `O=C(NCCN1C(=O)CSC1=O)C1CC(=O)N(c2ccccc2)C1` (configuration not stated), the Potency entry was “inactive”.
